Test results reported in PubChem BioAssay (Tox21).
Results filed as inconclusive are left out. A number with no mark means an inactive call. Calls of active or inactive are those of the source. Unless noted, calls come from the whole dose curve; as a rule, active = well fitted curve in the direction sought with a large enough effect in the repeat runs; inconclusive = weak or mixed curves; inactive = no such curve, though single readings can be large; an effect the other way counts as inactive or inconclusive.

tested on: not listed separately; experiment: qHTS assay to identify small molecule antagonists of the thyroid receptor (TR) signaling pathway - cell viability counter screen (AID 743064); details: GH3.TRE-Luc viability, CellTiter-Fluor, 24 h; series mostly up to 70.3 µM; activity change, negative = cytotoxic: at the top concentration; note: nearly all actives have a fitted effect of over 50% in size; note: potency is the fitted concentration of half-maximal effect
Procedure, shortened: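 Same-well viability check: GH3.TRE-Luc cells stimulated with 1 nM T3 alongside test compound for 23.5 h, followed by CellTiter-Fluor fluorescence.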
% is set by controls: 0 for no effect and ±100 for the full control effect.

Structure (SMILES) | activity change, negative = cytotoxic | Potency
CCO[Si](C)(CCCOCC1CO1)OCC (stereo not drawn) | -21.8% | –
O=C(O)c1cc(Cl)cc(Cl)c1O | 0.579% | –
CCOC(=O)C(C)O (stereo not drawn) | 15% [at 95 µM] | –
COc1ccc(-c2cc(=S)ss2)cc1 | -5.62% | –
O=C(Oc1ccccc1)c1ccc2ccccc2c1O | -3.54% | –
CC12CC3CC(C)(C1)CC(N)(C3)C2 | – | 29.8 µM (active)
CCCOC(=O)c1c(Cl)c(Cl)c(Cl)c(Cl)c1C(=O)OCCC | -24.2% | –
CCCCCCCCCCCCCC(=O)OCC(O)CO (stereo not drawn) | -19.7% | –
CNS(=O)(=O)c1cc(C(=O)N2CCC(CCN3C4CCC3CC(n3c(C)nc5ccccc53)C4)(c3cccc(F)c3)CC2)c(Cl)cc1F (stereo not drawn) | – | 54.5 µM (active)
CC/C=C\C/C=C\C/C=C\CCCCCCCC(=O)OCC | -6.12% [at 95 µM] | –
CO[C@@H]1[C@@H](OC)[C@H](C)[C@@](O)(CC(=O)O)O[C@H]1[C@H](C)[C@H]1O[C@@]2(CC[C@@](C)([C@H]3CC[C@@](C)([C@@H]4O[C@@H]([C@H]5O[C@](C)(O)[C@H](C)C[C@@H]5C)C[C@@H]4OC4C[C@H](OC)[C@@H](OC)[C@H](C)O4)O3)O2)C[C@H](O)[C@H]1C (stereo partly drawn) | – | 0.422 µM (active)
O=S(=O)(Cl)c1c(Cl)cccc1Cl | 13.3% | –
CCOC(=O)c1c(N)sc2c1CCN(Cc1ccccc1)C2 | 17.5% | –
COc1ccc(-n2nc(C(F)F)cc2-c2ccc(S(C)=O)cc2)cc1 (stereo not drawn) | -18.5% | –
CCOC(=O)c1ccc(NC(=O)CN2CCCCC2)cc1 | -28.7% | –
O=[N+]([O-])C1(Br)COCOC1 | – | 17.2 µM (active)
CC(=O)OC(C)C[N+](C)(C)C (stereo not drawn) | -10.8% [at 32.5 µM] | –
FC(F)(F)C(F)(F)C(F)(F)C(F)(F)CCI | 19.6% [at 32.5 µM] | –
CCN(Cc1cccc(S(=O)(=O)O)c1)c1ccc(C(=C2C=CC(=[N+](CC)Cc3cccc(S(=O)(=O)O)c3)C=C2)c2ccc(O)cc2S(=O)(=O)[O-])cc1 | – | 37.1 µM (active)
CC(C)(C(=O)c1cccnc1)c1cccnc1 | -19.2% [at 32.5 µM] | –
Cc1cc(CCC(=O)OCCOCCOCCOC(=O)CCc2cc(C)c(O)c(C(C)(C)C)c2)cc(C(C)(C)C)c1O | -6.89% | –
CC(CO)(CO)C(=O)O | 4.05% [at 95 µM] | –
CC(C)OC(=O)c1ccccc1C(=O)OC(C)C | 8.67% | –
COC(=O)C1=C(C)NC(C)=C(C(=O)OC(C)(C)CN(C)CCC(c2ccccc2)c2ccccc2)C1c1cccc([N+](=O)[O-])c1 (stereo not drawn) | – | 8.41 µM (active)
CCCCCCCCCCCCCOS(=O)(=O)O | 5.76% | –
CC(CCc1ccc(O)cc1)NCCc1ccc(O)c(O)c1 (stereo not drawn) | 6.61% | –
COc1cc(NC(C)CCCN)c2ncccc2c1 (stereo not drawn) | – | 11.4 µM (active)

tested on: not listed separately; experiment: qHTS assay to identify small molecule antagonists of the thyroid receptor (TR) signaling pathway (AID 743065); details: GH3.TRE-Luc, T3-stimulated luciferase inhibition, 23.5 h; series mostly up to 70.3 µM; activity, negative = inhibition: at the top concentration; note: nearly all actives have a fitted effect of over 55% in size; note: potency is the fitted concentration of half-maximal effect
Procedure, shortened: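 GH3.TRE-Luc rat pituitary cells carrying two TR response elements driving luciferase were plated for 4 h, given compound plus 1 nM T3 (final), and incubated 23.5 h at 37 C. ONE-Glo luminescence measured reporter inhibition; CellTiter-Fluor fluorescence tracked cytotoxicity.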

Structure (SMILES) | activity, negative = inhibition | Potency
CC(=O)c1ccc[nH]1 | 30.5% | –
COc1ccc(C2C(=O)c3ccccc3C2=O)cc1 | 9.55% | –
O=C(c1ccccc1)c1ccc(O)cc1 | -0.177% [at 95 µM] | –
CC12CC3CC(C)(C1)CC(N)(C3)C2 | – | 29.8 µM (active)
NC(=O)c1ccccc1[N+](=O)[O-] | 2.05% [at 95 µM] | –
Cc1ccc(NC(=O)N(C)C)cc1NC(=O)N(C)C | -5.41% | –
CNS(=O)(=O)c1cc(C(=O)N2CCC(CCN3C4CCC3CC(n3c(C)nc5ccccc53)C4)(c3cccc(F)c3)CC2)c(Cl)cc1F (stereo not drawn) | – | 48.6 µM (active)
CO[C@@H]1[C@@H](OC)[C@H](C)[C@@](O)(CC(=O)O)O[C@H]1[C@H](C)[C@H]1O[C@@]2(CC[C@@](C)([C@H]3CC[C@@](C)([C@@H]4O[C@@H]([C@H]5O[C@](C)(O)[C@H](C)C[C@@H]5C)C[C@@H]4OC4C[C@H](OC)[C@@H](OC)[C@H](C)O4)O3)O2)C[C@H](O)[C@H]1C (stereo partly drawn) | – | 0.335 µM (active)
CC1=CC[C@@H]2C[C@H]1C2(C)C | -14.9% [at 18.2 µM] | –
O=[N+]([O-])C1(Br)COCOC1 | – | 15.4 µM (active)
COc1cc(OC)c2ccc(=O)oc2c1 | -0.0064% | –
CC(C)C(O)C(C)(C)CO (stereo not drawn) | 62.7% [at 95 µM] | –
COc1ccc(C(=O)NCc2ccc(OCCN(C)C)cc2)cc1OC | 24.3% | –
COC(=O)C1=C(C)NC(C)=C(C(=O)OC(C)(C)CN(C)CCC(c2ccccc2)c2ccccc2)C1c1cccc([N+](=O)[O-])c1 (stereo not drawn) | – | 6.68 µM (active)
CC1C(C)(C)C2=C(C(=O)CCC2)C1(C)C (stereo not drawn) | 13% | –
CC(CCc1ccc(O)cc1)NCCc1ccc(O)c(O)c1 (stereo not drawn) | 6.53% | –
CCN(CC)CCOc1ccccc1C(=O)CCc1ccccc1 | – | 26.6 µM (active)

tested on: thyroid hormone receptor (rat, GH3 cells); experiment: qHTS assay to identify small molecule agonists of the thyroid receptor (TR) signaling pathway (AID 743066; calls by dose curve); details: GH3.TRE-Luc cells, TR agonist luciferase, 24 h; series mostly up to 83.9 µM; activation: at the top concentration

Structure (SMILES) | activation
CC(=O)c1ccc[nH]1 | 0.904%
CCO[Si](C)(CCCOCC1CO1)OCC (stereo not drawn) | -1.21%
COc1ccc(C2C(=O)c3ccccc3C2=O)cc1 | 0.446%
O=C(O)c1cc(Cl)cc(Cl)c1O | -1.98%
COc1ccc(-c2cc(=S)ss2)cc1 | 0.882%
O=C(c1ccccc1)c1ccc(O)cc1 | 6.58% [at 95.2 µM]
O=C(Oc1ccccc1)c1ccc2ccccc2c1O | -5.38%
CCCOC(=O)c1c(Cl)c(Cl)c(Cl)c(Cl)c1C(=O)OCCC | -5.57%
NC(=O)c1ccccc1[N+](=O)[O-] | 1.61% [at 95.2 µM]
CCCCCCCCCCCCCC(=O)OCC(O)CO (stereo not drawn) | -1.18%
Cc1ccc(NC(=O)N(C)C)cc1NC(=O)N(C)C | 0.174%
CC/C=C\C/C=C\C/C=C\CCCCCCCC(=O)OCC | -0.423% [at 95.2 µM]
CCOC(=O)c1c(N)sc2c1CCN(Cc1ccccc1)C2 | -1.61%
COc1ccc(-n2nc(C(F)F)cc2-c2ccc(S(C)=O)cc2)cc1 (stereo not drawn) | -4.43%
CCOC(=O)c1ccc(NC(=O)CN2CCCCC2)cc1 | -4.2%
CC1=CC[C@@H]2C[C@H]1C2(C)C | 0.116% [at 18 µM]
COc1cc(OC)c2ccc(=O)oc2c1 | -2.16%
CC(C)C(O)C(C)(C)CO (stereo not drawn) | 2.05% [at 95.2 µM]
COc1ccc(C(=O)NCc2ccc(OCCN(C)C)cc2)cc1OC | 1.72%
Cc1cc(CCC(=O)OCCOCCOCCOC(=O)CCc2cc(C)c(O)c(C(C)(C)C)c2)cc(C(C)(C)C)c1O | -5.1%
CC1C(C)(C)C2=C(C(=O)CCC2)C1(C)C (stereo not drawn) | -0.136%
CCCCCCCCCCCCCOS(=O)(=O)O | -8.01%
COc1cc(NC(C)CCCN)c2ncccc2c1 (stereo not drawn) | -0.889% [at 39.4 µM]
CCN(CC)CCOc1ccccc1C(=O)CCc1ccccc1 | -4.54%
